These results are taken from PubChem BioAssay.

The first assay can be described thus: binders from COS7 lysate, DM2A8 probe, primary screen, torsin A project, cell lysate, small-molecule microarray, fluorescence 635/667 (AID 1065). The settings on record: higher = more signal, COS7 lysate expressing mutant human TOR1A.
In turn, `CCOC(=O)[C@H](CC(C)C)NC(=O)CCC1CC(OC(=O)NCc2cccc3ccccc23)CC2(CCCC(COC(=O)NCC3CCCCC3)O2)O1` (stereo partly specified) showed a composite z-score of 0.194.

`CC(C)CCN1CCc2nc(COc3ccccc3)c3c(c2C1)CO[C@@H](C)C3`: the composite z-score came to 0.369.

With `COC(=O)CC=C[C@@H](C)[C@@H](C=NO[C@H](C)c1cn([C@H](CO)Cc2ccccc2)nn1)OC`, the composite z-score is 0.44.

`CON=C(C)CCC(=O)OC[C@H]1O[C@H](c2ccccc2)C=C[C@@H]1Oc1ccc(OC)cc1`: the composite z-score stood at 0.0837.

In turn, `CCOC(=O)NN=C1C[C@@H](O)[C@@H](O)[C@@H]2[C@@H]3C(=O)N(c4cccc(Oc5ccccc5)c4)C(=O)[C@@H]3CC[C@@H]12` registered a composite z-score of 1.21.

`CCN1C(=O)[C@H]2[C@H]3[C@H](O)[C@H](O)CC(=NO[C@@H](C)c4cn([C@H](CO)Cc5ccccc5)nn4)[C@@H]3CC[C@H]2C1=O` gave a composite z-score of 0.387.

`COC(=O)CC=C[C@@H](C)[C@@H]1C=C[C@H](O)[C@@H](CO)O1`: the composite z-score is 0.124.

`C[C@@H](ON=C1[C@H]2CCn3c(=O)n(-c4ccccc4)c(=O)n3[C@H]2[C@H](O)[C@@H]2O[C@H]12)c1cn([C@@H]2COC[C@H]2O)nn1`: the composite z-score came out at 0.653.

In the case of `CC(CCC(=O)OC[C@H]1O[C@H](C#Cc2ccccc2)C=C[C@@H]1Oc1ccc(C)cc1)=NO[C@H](C)c1cn([C@H](CO)Cc2ccccc2)nn1`, the composite z-score is -0.0618.

The molecule `C#CCCCON=C1C[C@@H](O)[C@@H](O)[C@@H]2[C@@H]3C(=O)N(C(C)(C)C)C(=O)[C@@H]3CC[C@H]12` had a composite z-score of 1.01.

As to `COc1ccc(COC(=O)NN=C2C[C@@H](O)[C@@H](O)[C@@H]3[C@@H]4C(=O)N(C5CCCCC5)C(=O)[C@@H]4CC[C@H]23)cc1`, the composite z-score is 0.588.

For `COC(=O)CC=C[C@H](C)[C@@H](OCc1cccc(Br)c1)[C@@H](C)[C@H](OC)C1CCCCC1`, the composite z-score was found to be 0.451.

In turn, `Cc1ccc(S(=O)(=O)N[C@@H]2COC(=O)[C@@H](C)COC(=O)CC=C[C@H]2C)cc1` gave a composite z-score of 0.155.

Molecule `O=C1[C@H]2[C@H]3[C@H](O)[C@H](O)CC(=NO[C@@H]4O[C@H](CO)[C@@H](O)[C@H](O)[C@H]4O)[C@H]3CC[C@H]2C(=O)N1c1cccc(Oc2ccccc2)c1` came in with a composite z-score of 0.128.

Regarding `CCC1=NOC(CCC2CC(OC(=O)NCc3cccc4c3OCO4)CC3(CCCC(COC(=O)NCCc4ccccc4OC)O3)O2)C1` (stereo unspecified), the composite z-score was 0.13.

In turn, `CCOC(=O)[C@H](CC(C)C)NC(=O)CCC1CC(OC(=O)NCc2cccc3ccccc23)CC2(CCCC(COC(=O)NCCOc3ccccc3)O2)O1` (stereo partly specified) returned a composite z-score of 0.374.

Consider `O=c1n(Cc2cc3c(cc2Cl)OCO3)c(=O)n2n1CC[C@@H]1C(=NOCc3ccccc3)[C@H]3O[C@H]3[C@@H](O)[C@@H]12`, for which the composite z-score was 0.188.

Regarding `COC(=O)[C@@H]1CC[C@H](C)[C@@H](c2ccc(C)cc2)N1C(=O)c1ccc(C=NO[C@@H](C)c2cn([C@H](CO)Cc3ccccc3)nn2)cc1`, the composite z-score was -0.0378.

In the case of `CC(C)=CCCC(C)=CCON=C1C[C@@H](O)[C@@H](O)[C@@H]2[C@@H]3C(=O)N(Cc4ccccc4)C(=O)[C@@H]3CC[C@H]12`, the composite z-score is -0.0325.

On to `CC(C)C[C@H](NC(=O)CCC1CC(OC(=O)NCc2cccc3ccccc23)CC2(CCCC(COC(=O)NCc3ccccc3)O2)O1)C(=O)NCC(c1ccccc1)c1ccccc1` (stereo partly specified), for which the composite z-score was 0.139.

`CC(C)CON=C1C[C@@H](O)[C@@H](O)[C@@H]2[C@@H]3C(=O)N(C4CCCCC4)C(=O)[C@@H]3CC[C@@H]12` came in with a composite z-score of 1.2.

On to `C[C@@H](c1ccccc1)N1C(=O)[C@H]2[C@H]3[C@H](O)[C@H](O)CC(=NO[C@@H]4O[C@H](CO)[C@@H](O)[C@H](O)[C@H]4O)[C@H]3CC[C@H]2C1=O`, for which the composite z-score was -0.0577.

Consider `COC(=O)[C@@H]1CC[C@H](C)[C@@H](c2ccc(C)cc2)N1C(=O)c1ccc(C=NOC[C@@H](C)[C@H](OCc2ccccc2)C(C)C)cc1`, for which the composite z-score turned out to be 0.191.

For `C[C@@H](c1ccccc1)N1C(=O)[C@H]2[C@H]3[C@H](O)[C@H](O)CC(=NOCc4ccccc4)[C@H]3CC[C@H]2C1=O`, the composite z-score is 0.0852.

Molecule `COC(=O)CC=C[C@@H](C)[C@@H](C=NOCC[C@@H]1C=C[C@H](OC(C)=O)[C@@H](COC(C)=O)O1)OC` gave a composite z-score of 0.174.

Another assay can be described thus: small molecules captured by biotinylated probe aFGF2 – biochemical, small-molecule microarray, fluorescence 635/667, stem cell growth factor project, primary screen (AID 1067).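 Also: measures binding of biotinylated aFGF2 protein to printed compounds on slides; z-score merges feature fluorescence and signal-to-noise across triplicate slides.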 Particulars: higher = more signal.
Regarding `C#CCCCON=C1[C@H]2CCn3c(=O)n(C)c(=O)n3[C@H]2[C@H](O)[C@@H]2O[C@H]12`, the composite z-score turned out to be 0.0624.

Take `CCCCC#C[C@@H]1C=C[C@H](OC(C)=O)[C@@H](COC(C)=O)O1`: the composite z-score was -0.112.

For the molecule `CO[C@@H]1COC(=O)[C@@H](C)COC(=O)[C@@H](C)NC(=O)CC=C[C@@H]1C`, the composite z-score is -0.133.

As for `Cc1ccc(S(=O)(=O)OC[C@H]2CN3[C@H](c4ccc(Br)cc4)[C@@H](C)CC[C@H]3C(=O)O2)cc1`, the composite z-score was -0.106.

For `COc1ccc(COC(=O)NN=C2C[C@@H](O)[C@@H](O)[C@@H]3[C@@H]4C(=O)N(c5cccc(Oc6ccccc6)c5)C(=O)[C@@H]4CC[C@@H]23)cc1`, the composite z-score is -0.0363.

For the molecule `O=C1C2=CC[C@H]3C(=O)N(c4cccc(Oc5ccccc5)c4)C(=O)[C@H]3[C@H]2[C@H](O)[C@@H]2O[C@H]12`, the composite z-score was -0.14.

Take `CC(CCN1CCCCc2nc(C)c(C)cc21)=NO[C@H](C)c1cn([C@H](CO)Cc2ccccc2)nn1`: the composite z-score is -0.0894.

On to `CO[C@@H]1COC(=O)[C@H](CCSC)NC(=O)CC=C[C@@H](C)COC(=O)CCC[C@H]1C`, for which the composite z-score was -0.167.

Consider `CC(CCN1CCCc2nc(C)c(C)cc21)=NO[C@@H](C)c1cc(-c2c(C)cc(C)cc2C)no1`, for which the composite z-score is -0.0069.

`CO[C@@H]1COC(=O)[C@@H](C)NC(=O)CC=C[C@@H](C)[C@H](NS(=O)(=O)c2ccc(C)cc2)COC(=O)[C@H](C)NC(=O)CC=C[C@H]1C`: the composite z-score was -0.119.

Regarding `CCN1C(=O)[C@H]2[C@H]3[C@H](O)[C@H](O)CC(=NOC[C@H]4O[C@H](c5ccccc5)C=C[C@@H]4Oc4ccc(OC)cc4)[C@@H]3CC[C@H]2C1=O`, the composite z-score is 0.0338.

As for `CCOC(=O)[C@H](CC(C)C)NC(=O)CCC1CC(OC(=O)NCc2cccc3ccccc23)CC2(CCCC(COC(=O)NCC3CCCCC3)O2)O1` (stereo partly specified), the composite z-score is -0.0744.

Consider `CC(C)CCN1CCc2nc(COc3ccccc3)c3c(c2C1)CO[C@@H](C)C3`, for which the composite z-score was -0.0819.

With `COC(=O)CC=C[C@@H](C)[C@@H](C=NO[C@H](C)c1cn([C@H](CO)Cc2ccccc2)nn1)OC`, the composite z-score is -0.0867.

Regarding `CON=C(C)CCC(=O)OC[C@H]1O[C@H](c2ccccc2)C=C[C@@H]1Oc1ccc(OC)cc1`, the composite z-score is -0.0504.

Regarding `CCOC(=O)NN=C1C[C@@H](O)[C@@H](O)[C@@H]2[C@@H]3C(=O)N(c4cccc(Oc5ccccc5)c4)C(=O)[C@@H]3CC[C@@H]12`, the composite z-score was -0.085.

Consider `CCN1C(=O)[C@H]2[C@H]3[C@H](O)[C@H](O)CC(=NO[C@@H](C)c4cn([C@H](CO)Cc5ccccc5)nn4)[C@@H]3CC[C@H]2C1=O`, for which the composite z-score was -0.0704.

As for `COC(=O)CC=C[C@@H](C)[C@@H]1C=C[C@H](O)[C@@H](CO)O1`, the composite z-score was -0.106.

Consider `C[C@@H](ON=C1[C@H]2CCn3c(=O)n(-c4ccccc4)c(=O)n3[C@H]2[C@H](O)[C@@H]2O[C@H]12)c1cn([C@@H]2COC[C@H]2O)nn1`, for which the composite z-score was -0.0529.

On to `CC(CCC(=O)OC[C@H]1O[C@H](C#Cc2ccccc2)C=C[C@@H]1Oc1ccc(C)cc1)=NO[C@H](C)c1cn([C@H](CO)Cc2ccccc2)nn1`, for which the composite z-score is -0.122.

Regarding `C#CCCCON=C1C[C@@H](O)[C@@H](O)[C@@H]2[C@@H]3C(=O)N(C(C)(C)C)C(=O)[C@@H]3CC[C@H]12`, the composite z-score was -0.0245.

Take `COc1ccc(COC(=O)NN=C2C[C@@H](O)[C@@H](O)[C@@H]3[C@@H]4C(=O)N(C5CCCCC5)C(=O)[C@@H]4CC[C@H]23)cc1`: the composite z-score was -0.0784.

For the molecule `COC(=O)CC=C[C@H](C)[C@@H](OCc1cccc(Br)c1)[C@@H](C)[C@H](OC)C1CCCCC1`, the composite z-score was -0.245.

For `Cc1ccc(S(=O)(=O)N[C@@H]2COC(=O)[C@@H](C)COC(=O)CC=C[C@H]2C)cc1`, the composite z-score is -0.0777.

Turning to `O=C1[C@H]2[C@H]3[C@H](O)[C@H](O)CC(=NO[C@@H]4O[C@H](CO)[C@@H](O)[C@H](O)[C@H]4O)[C@H]3CC[C@H]2C(=O)N1c1cccc(Oc2ccccc2)c1`, the composite z-score was -0.0867.

Regarding `CCC1=NOC(CCC2CC(OC(=O)NCc3cccc4c3OCO4)CC3(CCCC(COC(=O)NCCc4ccccc4OC)O3)O2)C1` (stereo unspecified), the composite z-score is -0.0466.

Regarding `CCOC(=O)[C@H](CC(C)C)NC(=O)CCC1CC(OC(=O)NCc2cccc3ccccc23)CC2(CCCC(COC(=O)NCCOc3ccccc3)O2)O1` (stereo partly specified), the composite z-score is -0.016.

Turning to `O=c1n(Cc2cc3c(cc2Cl)OCO3)c(=O)n2n1CC[C@@H]1C(=NOCc3ccccc3)[C@H]3O[C@H]3[C@@H](O)[C@@H]12`, the composite z-score was -0.14.

Regarding `COC(=O)[C@@H]1CC[C@H](C)[C@@H](c2ccc(C)cc2)N1C(=O)c1ccc(C=NO[C@@H](C)c2cn([C@H](CO)Cc3ccccc3)nn2)cc1`, the composite z-score was -0.0943.

`CC(C)=CCCC(C)=CCON=C1C[C@@H](O)[C@@H](O)[C@@H]2[C@@H]3C(=O)N(Cc4ccccc4)C(=O)[C@@H]3CC[C@H]12`: the composite z-score is -0.0263.

As for `CC(C)C[C@H](NC(=O)CCC1CC(OC(=O)NCc2cccc3ccccc23)CC2(CCCC(COC(=O)NCc3ccccc3)O2)O1)C(=O)NCC(c1ccccc1)c1ccccc1` (stereo partly specified), the composite z-score was -0.113.

`CC(C)CON=C1C[C@@H](O)[C@@H](O)[C@@H]2[C@@H]3C(=O)N(C4CCCCC4)C(=O)[C@@H]3CC[C@@H]12`: the composite z-score is -0.0955.

`C[C@@H](c1ccccc1)N1C(=O)[C@H]2[C@H]3[C@H](O)[C@H](O)CC(=NO[C@@H]4O[C@H](CO)[C@@H](O)[C@H](O)[C@H]4O)[C@H]3CC[C@H]2C1=O`: the composite z-score is -0.0291.

For `COC(=O)[C@@H]1CC[C@H](C)[C@@H](c2ccc(C)cc2)N1C(=O)c1ccc(C=NOC[C@@H](C)[C@H](OCc2ccccc2)C(C)C)cc1`, the composite z-score was -0.0707.

Regarding `C[C@@H](c1ccccc1)N1C(=O)[C@H]2[C@H]3[C@H](O)[C@H](O)CC(=NOCc4ccccc4)[C@H]3CC[C@H]2C1=O`, the composite z-score was -0.0667.

`COC(=O)CC=C[C@@H](C)[C@@H](C=NOCC[C@@H]1C=C[C@H](OC(C)=O)[C@@H](COC(C)=O)O1)OC` had a composite z-score of 0.0144.
